# Source: PubChem BioAssay AID1852 (Sanford-Burnham Center for Chemical Genomics, 2009)
# Out of some 2,500 compounds screened, about 1,100 (44%) were called active. So high a share suggests a set chosen from earlier hits. The list shows a part of the results. A number with no mark means an inactive call.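 Rule for the calls: active = inhibition above 50% at 4 µM in the single-point screen; inactive = inhibition of 50% or less.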
# Experiment: TNF-a-driven NF-kB reporter inhibitors, primary screen, selectivity assay for NOD1/NOD2 signaling inhibitor project, cell-based, HEK293T NF-kB-Luc, luminescence (AID 1852)
# Conditions: TNF-a induced, 14 h, at 4 µM, stronger effect = higher value
row,Compound,inhibition
1,COc1cccc(/C=N/NC(=O)c2ccc(-c3ccccc3)cc2)c1O,70% (active)
2,Cc1ccc(OCCn2c(NC(=O)c3ccco3)nc3ccccc32)cc1,19.6%
3,O=C(O)CCC(=O)c1ccc2ccc3cccc4ccc1c2c34,50% (active)
4,COc1ccc(C(C)=O)cc1COC(=O)c1cc2ccccc2cc1O,12.5%
5,O=c1oc2ccccc2c(Nc2ccc(F)cc2)c1[N+](=O)[O-],-32.2%
6,C=C1C(=O)O[C@@H]2C[C@@H](C)[C@@H]3C=CC(=O)[C@@]3(C)[C@@H](OC(C)=O)[C@H]12,101% (active)
7,Fc1ccc(F)c(CNc2ncnc3cc(Cl)ccc23)c1,8.3%
8,COc1ccc(NC(=O)/C(Cl)=C(/Cl)S(=O)Cc2ccc(C)cc2)cn1 (stereo not drawn),105% (active)
9,CSc1cccc(NS(=O)(=O)c2ccc3c(c2)CCN3C(C)=O)c1,25%
10,Cc1ccc(OCC(=O)c2cc(C)n(Cc3cccs3)c2C)c([N+](=O)[O-])n1,68.2% (active)
11,CN(Cc1ccccc1)C1=CC(=[N+]2CCCCC2)CC(C)(C)C1,58.1% (active)
12,O=[N+]([O-])c1ccc(Oc2ccc(F)cc2)c2ccncc12,61.5% (active)
13,Cc1cccc(-c2nc(CSc3nc4c(c(=O)[nH]3)CCC4)c(C)o2)c1,37%
14,CC(C)C[C@H](NC(=O)c1nc[nH]c1C(=O)N(C)Cc1ccccc1)C(=O)OC(C)(C)C,26.1%
15,CCC(C)NC(=O)Cn1cnc2sc(C)c(S(=O)(=O)N3CCN(c4ccccc4OC)CC3)c2c1=O (stereo not drawn),9.7%
16,O=C(NC1CCCCC1)c1sc(=S)n2c1[nH]c(=O)c1ccccc12,85.3% (active)
17,O=C(CN(Cc1ccc(Cl)cc1)C(=O)CNS(=O)(=O)c1ccc(F)cc1)NCC1CCCO1 (stereo not drawn),38.4%
18,O=C(Cc1ccc(Br)cc1)Nc1ncc([N+](=O)[O-])s1,23.8%
19,O=C(COC(=O)/C=C/C(=O)OCC(=O)Nc1ccccc1F)Nc1ccccc1F,33.2%
20,CCN1CCN(S(=O)(=O)c2ccc(Cl)c(C(=O)Nc3cc(Cl)ccc3N3CCOCC3)c2)CC1,28.9%
21,CN(C)Cc1c(C(=O)N/N=C/c2cccc(OCc3c(F)cccc3Cl)c2)nnn1-c1nonc1N,74% (active)
22,CSc1ccccc1OCc1cc(C(=O)N2CCC(c3ccncc3)CC2)no1,29.9%
23,Oc1c(CN2CCc3ccccc3C2)cc(Cl)c2cccnc12,101% (active)
24,COc1ccccc1CN(Cc1nc2ccccc2c(=O)[nH]1)S(=O)(=O)c1ccc2ccccc2c1,92.1% (active)

row,Compound,inhibition
1,Cc1ccc(-c2nnc(SCC(=O)Nc3ccccc3F)o2)cc1,37.8%
2,Cc1nc(SCC(=O)Nc2nc3ccccc3s2)c(C#N)c(C)c1C,61.7% (active)
3,COc1ccc(N(C(=O)CCl)C(C(=O)NCCc2ccccc2)c2cccs2)cc1 (stereo not drawn),60.3% (active)
4,Cc1cccc(N2CCN(C(=O)C3CCN(c4ncnc5c4nc4n5CCCCC4)CC3)CC2C)c1 (stereo not drawn),33.7%
5,Nc1nc(CSc2nc3ccccc3s2)nc(Nc2ccccc2)n1,-3%
6,Cc1c(Nc2c3ccccc3nc3ccccc23)c(=O)n(-c2ccccc2)n1C,27.4%
7,COCCCN(C(=O)Cc1ccc(Cl)c(Cl)c1)c1c(N)n(Cc2ccccc2)c(=O)[nH]c1=O,7.8%
8,CCOC(=O)CC1CCCCN1C(=O)c1cc(COc2cccc3cnccc23)on1 (stereo not drawn),60.8% (active)
9,Cc1oc2c(c1C(=O)NCc1cccnc1)C(=O)c1ccccc1C2=O,97.7% (active)
10,O=C(NC1CCCCC1)C(c1cccnc1)N(C(=O)CCl)c1ccccc1Cl (stereo not drawn),58.7% (active)
11,CC(C(=O)N1CCN(c2ccccc2F)CC1)c1ccc([N+](=O)[O-])cc1 (stereo not drawn),-32.5%
12,COc1cc(CNc2ccc3[nH]c(=O)[nH]c3c2)cc(Br)c1OCc1ccccc1F,61% (active)
13,O=C(Nc1nnc(C2CC2)s1)c1cccc(S(=O)(=O)N2CCc3ccccc32)c1,9.3%
14,CN(C)S(=O)(=O)c1cccc(NC(=O)c2ccc(COc3ccccc3)cc2)c1,80.7% (active)
15,COc1cc(/C=C2\C(=N)N3N=C(S(C)(=O)=O)SC3=NC2=O)ccc1OCCOc1ccccc1C,-26.4%
16,Cc1cccc(-n2[nH]c3c4c(ccc3c2=O)C(=O)c2ccccc2C4=O)c1,37.6%
17,Cc1ccc2cc(C)c(N3CCC(C)CC3)nc2c1,20.9%
18,Cc1ccc2cccc(NS(=O)(=O)c3ccccc3)c2n1,62.8% (active)
19,CCOC(=O)c1sc2nc(CSc3ccccc3)[nH]c(=O)c2c1C,-7.9%
20,CSCc1nnc(NC(=O)c2ccc(S(=O)(=O)N(CC(C)C)CC(C)C)cc2)o1,80.1% (active)
21,CCOc1ccccc1NC(=O)Nc1ccc(Cl)cc1,-53%
22,CCOC(=O)c1ccc(NC(=O)C2CCCN(S(=O)(=O)c3ccc(F)cc3)C2)cc1 (stereo not drawn),-6.1%
23,CCOc1ccc2nc(NC(=O)c3ccccn3)sc2c1,102% (active)
24,Cc1cc(NC(=O)CCS(=O)(=O)c2nc(-c3ccccc3)cc(C(F)(F)F)n2)no1,46.7%

row,Compound,inhibition
1,COc1ccc(/C=C2\CN(Cc3ccccc3)C/C(=C\c3ccc(OC)c(O)c3)C2=O)cc1O,77.4% (active)
2,COc1ccc2ncn(-c3ccccc3)c2c1,53.8% (active)
3,COc1ccccc1N(C)S(=O)(=O)c1ccc(C(=O)Nc2ccc(N3CCOCC3)cc2)cc1,35.4%
4,Cc1ccc(NC(=O)/C=C/c2ccc([N+](=O)[O-])s2)c(C)c1,100% (active)
5,CS(=O)(=O)c1ccc2nc(NC(=O)c3cccc(NS(=O)(=O)c4ccc(F)c(F)c4)c3)sc2c1,-0.8%
6,Cc1cc(-c2ccc(C)c(S(=O)(=O)N3CCN(c4ccc([N+](=O)[O-])cc4)CC3)c2)on1,16.8%
7,CC(C(=O)Nc1cccc([N+](=O)[O-])c1)N(c1ccccc1)S(C)(=O)=O (stereo not drawn),-12.9%
8,CCCc1nc(SCC(=O)N2CCC(Cc3ccccc3)CC2)c2c(=O)n(C)c(=O)n(C)c2n1,-11.3%
9,O=C(/C=C\c1ccco1)Nc1nc(-c2ccc3ccccc3c2)cs1,36.9%
10,Cc1nc(C2CCC3C4CCC5=CC(=O)CC[C@]5(C)C4CC[C@]23C)cs1 (stereo partly drawn),34.9%
11,Cc1ccc(S(=O)(=O)Nc2cccc3cccnc23)cc1,105% (active)
12,CC(C)(C)c1ccc(C(=O)O/N=C(\N)c2ccccc2)cc1,51% (active)
13,CCCc1nc(SCC(=O)Nc2nnc(SCC)s2)c2c(=O)n(C)c(=O)n(C)c2n1,33.2%
14,C/C(=N\NC(=O)Cc1ccc(Cl)cc1)c1ccccn1,101% (active)
15,CC1=NOC(=O)/C1=C\c1ccc(-c2cc(Cl)ccc2Cl)o1,-2.6%
16,CCCc1ccc(-c2c(C)sc(NC(=O)c3ccnn3C)c2C#N)cc1,86.3% (active)
17,Nc1[nH]nc2ncc3cc4ccccc4nc3c12,36.8%
18,O=C(Nc1nnc(SCc2c(Cl)cccc2Cl)s1)c1cccc([N+](=O)[O-])c1,83.1% (active)
19,Cc1cc(C)nc(Sc2ccc([N+](=O)[O-])cc2[N+](=O)[O-])n1,-34.5%
20,COc1cc(C)ccc1OCCCOc1ccccc1Cl,90.6% (active)
21,Cc1cc(C(=O)NC2CCCc3c2cnn3-c2ccc(C(C)(C)C)cc2)nn1C (stereo not drawn),68.8% (active)
22,Cc1c(/C=N/NC(=O)c2ccccc2O)c2ccccn2c1C(=O)c1ccc(F)cc1,21.3%
23,O=C1/C(=C/c2cccnc2)CCC/C1=C\c1cccnc1,104% (active)
24,Cc1ccc(NC(=O)c2cc3c(s2)CCCC3)cc1S(=O)(=O)Nc1ccccc1Cl,69.1% (active)

row,Compound,inhibition
1,NC(=O)c1nsc(C(=O)N(c2ccccc2)C(C(=O)NCc2ccc(F)cc2)c2ccco2)c1N (stereo not drawn),-11.7%
2,Oc1ccc(/C=N/Nc2nccnc2Cl)c(O)c1,39.8%
3,CCC(C)[C@@H](NC(=O)OC(C)(C)C)c1nnc(S(=O)(=O)Cc2cccc(C)c2)o1 (stereo partly drawn),45.7%
4,Cc1cc(C)nc(SC2=CS(=O)(=O)c3ccccc32)n1,14.1%
5,Oc1c(CN2CCN(c3ccc(F)cc3)CC2)cc(Cl)c2cccnc12,17.1%
6,Cn1cccc1Cc1nnc(SCC(=O)Nc2cccc(F)c2)n1-c1ccc(F)cc1,-4.7%
7,COCCN(CCOC)S(=O)(=O)c1ccc(C(=O)Nc2nc(C)c(C(C)=O)s2)cc1,-3.7%
8,Cc1ccc(NC(=O)C2CCN(c3ncnc4c3nc3n4CCCCC3)CC2)cc1Cl,31.7%
9,COc1ccccc1C(=O)NCc1ccc(-c2nc3ccccc3s2)cc1,14.3%
10,COc1cccc(N(C(=O)CCl)C(C(=O)NCCc2ccccc2)c2cccs2)c1 (stereo not drawn),81.5% (active)
11,O=[N+]([O-])c1ccc(/C=N/NC(=S)Nc2ccc(Cl)cc2Cl)s1,31.8%
12,CN(c1ccccc1)S(=O)(=O)c1ccc(NC(=O)c2nc(S(C)(=O)=O)ncc2Cl)cc1,60.4% (active)
13,COc1ccc2cc3c(N)nn(C(=O)c4cccc([N+](=O)[O-])c4)c3nc2c1,65.4% (active)
14,COC(=O)c1ccc2nc(Nc3nc4ccc(F)cc4s3)sc2c1,0%
15,CC(NC(=S)NC1CCCCC1)c1ccc(C(C)(C)C)cc1 (stereo not drawn),9.1%
16,CN(C)c1ccnc2sc(C(N)=O)c(N)c12,83.5% (active)
17,CCN1/C(=C/c2ccc3cc(C)cc(C)c3[n+]2CC)Sc2cc(C)ccc21,79.4% (active)
18,O=C(Nc1ccc(N2CCN(C(=O)c3ccc(Cl)cc3)CC2)cc1)c1ccc2c(c1)OCCO2,86.8% (active)
19,CC(=O)Nc1ccc(N/C=C/C(=O)c2ccc(C)cc2)cc1,-16.4%
20,CCN1/C(=C/c2ccc3cc(C)ccc3[n+]2CC)Sc2ccccc21,76.1% (active)
21,O=C(Nc1ccc(Oc2ccccc2)cc1)C1CCN(c2c3c(nc4ncnn24)CCC3)CC1,62% (active)
